Source: the supplement of paper PMC3334620
Whole data set: some 33,000 sequences, median “E-score (-0.5 to 0.5)” near -0.015, cut for the highest 2% near 0.3. Only a selection was taken, and the highest values are over-represented in it overall.

molecular target: T1, Abf1 (UniProt P14164); experiment: PBM E-score (8-mer binding enrichment) (E-score (-0.5 to 0.5)); higher = stronger / more preferred TF binding; settings: protein concentration: 200 nM; construct: GST-full length
T1 sequence: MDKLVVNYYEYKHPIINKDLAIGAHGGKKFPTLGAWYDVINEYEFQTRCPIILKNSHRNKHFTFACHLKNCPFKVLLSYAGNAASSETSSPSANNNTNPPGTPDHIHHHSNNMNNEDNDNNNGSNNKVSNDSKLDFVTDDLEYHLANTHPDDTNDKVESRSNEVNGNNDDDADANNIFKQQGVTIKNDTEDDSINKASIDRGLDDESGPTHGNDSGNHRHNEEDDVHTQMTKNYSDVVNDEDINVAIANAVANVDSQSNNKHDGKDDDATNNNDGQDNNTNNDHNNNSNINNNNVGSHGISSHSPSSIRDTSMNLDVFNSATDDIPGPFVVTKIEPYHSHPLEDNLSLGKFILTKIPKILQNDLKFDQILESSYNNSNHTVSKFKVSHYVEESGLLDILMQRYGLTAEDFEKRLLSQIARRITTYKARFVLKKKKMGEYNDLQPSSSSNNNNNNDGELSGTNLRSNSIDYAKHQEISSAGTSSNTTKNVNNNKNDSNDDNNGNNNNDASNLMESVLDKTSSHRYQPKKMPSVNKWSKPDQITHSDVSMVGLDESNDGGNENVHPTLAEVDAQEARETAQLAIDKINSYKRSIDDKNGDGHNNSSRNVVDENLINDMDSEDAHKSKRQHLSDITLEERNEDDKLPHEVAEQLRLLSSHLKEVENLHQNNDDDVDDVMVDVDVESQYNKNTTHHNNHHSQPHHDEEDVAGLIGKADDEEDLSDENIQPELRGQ
Protocol: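 Universal 'all 10-mer' protein binding microarrays (Agilent AMADID 015681) probed with GST-tagged S. cerevisiae TFs (full-length or DBD) made by in vitro transcription/translation (PURExpress), about 100-200 nM. Bound TF was detected with fluorescent anti-GST. Each ungapped 8-mer (which stands for itself and its reverse complement) is scored by the PBM enrichment score (E-score), a modified Wilcoxon-Mann-Whitney statistic from -0.5 to +0.5, computed with the Universal PBM Analysis Suite. Scale: above 0.35 generally sequence-specific binding.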

Sequence	PBM E-score
ACCTAATC	0.111
GACACGAA	0.172
CGTCGTGA	0.351
ACGATCAT	0.222
ATGACAGC	0.199
GCTGATGA	0.199
CCCACAAC	-0.0362
ATCGTATG	0.302
GAATGAAC	-0.112
GCACACGC	-0.209
GCGTCGTA	0.418
CACGATTA	0.247
TTCGTCAA	0.151
CCTGACGA	0.214
AGACTTTG	0.0104
CGAATACG	0.189
ACCAAAAC	0.0329
GTTTATCA	0.304
ATGATAGA	0.103
CCGTGTAA	0.217
TCGTACCA	0.322
CACCCTGG	-0.33
CATGTACG	0.319
GCTGACAA	0.0133
AGTGATTC	0.207

Sequence	PBM E-score
ATAGGCTC	-0.0801
ATTCGTAA	0.203
AACCGGGG	-0.212
AAGGGACC	0.0128
CGTACTCC	0.203
CCTCGTAA	0.131
CCCGGCCA	-0.267
CCGTTTGC	-0.0132
AATAGTGC	0.0751
ATATACGG	0.339
CAGTGACC	0.132
TGCGTACA	0.0613
AATCGTGG	0.125
CGTCGTAA	0.392
TCCGTAAA	0.145
AGACGTCA	0.107
TAGTGACA	0.414
CAGGTAAG	-0.0344
ATTATCAG	0.0821
GACGGCAA	0.246
GGGATCAC	-0.0214
ATTACGGG	-0.0226
GGTCACTA	0.281
GTCATCAA	0.31
CTAGGAAG	-0.18

Sequence	PBM E-score
GAGCTGCC	-0.0575
ACTGACTC	-0.262
CGGAAAGA	-0.131
ACATCATC	0.328
AGGGTAAT	0.0413
GCGCGCGC	0.197
ACTTCAGC	-0.124
GCAAGCGC	-0.201
AGATATCC	0.232
GAACGCGA	-0.146
CGACACGA	0.298
GCCAGGCA	-0.186
GACCCTAA	0.012
CCTCGTGA	0.363
ACAGGTCA	-0.0348
ACACGATC	0.25
GAGTACGA	0.0499
CGGAGACG	0.0614
CGTACGAA	0.447
AAATGGAG	0.0525
ATATCGTC	0.336
GCCGTTGA	0.173
CGCTCACA	-0.0723
AATGCCTA	-0.212
CGAATGAC	0.312

Sequence	PBM E-score
GATATCGA	0.271
CTGTCGGA	-0.123
CTTAGGGC	-0.183
AAGCACCC	-0.201
GATCACGA	0.301
AGGTATGC	0.0905
AAACGGTG	0.129
GGCTTTAC	-0.225
ACAGTGAT	0.294
GGAGTGAA	-0.0623
CTCATCAC	0.217
AGGTTGAA	0.0563
GTGACAGA	0.359
TCAATAGA	-0.172
CAGTACCC	-0.0706
GGGGCATA	-0.184
ATCATGTC	0.356
CAGACTCA	-0.218
AATAACGC	-0.118
ATACGTGG	0.155
GAATCCCA	-0.00947
CTCGCATA	-0.0654
AATATCGA	0.0788
ATCATCGG	0.116
AGGCGGAT	-0.0114

Sequence	PBM E-score
TCGTGGAA	0.336
ATCATACA	0.236
GGCCGTAC	0.367
ACTCGTAA	0.173
GACAGACA	0.119
ATACAACA	0.0798
CGAATTCC	-0.0103
GAGCAAGC	-0.0234
CAATGCCC	-0.0566
GGCAAAAC	-0.0611
GGTATGAC	-0.0891
TCGTTTAA	0.341
ACGATCAC	0.274
GCTCCTGA	-0.23
ATATAAAC	0.0743
AAAATCAA	0.0207
GAAATCAC	0.322
ACGATACT	0.285
AGTATATG	0.0541
GTATATCA	0.386
ATACGGAA	0.299
CCCCATCA	-0.235
GGATATAA	0.298
AGGTCCAC	-0.0594
TAGCCGGA	-0.117

Sequence	PBM E-score
GGGACATA	-0.00523
AATCGTCA	0.334
ACAACGCT	-0.0795
CGTACTCA	0.304
CGCACCAA	-0.0891
ATGTCATG	0.349
AGCGATAC	0.202
GCGTATGA	0.0421
AAGGTCGC	0.0476
CAGAAACA	-0.0715
ACTCGAGA	-0.0317
CTAACCTC	-0.0908
GTGATCTA	0.407
ATTAGATC	-0.00144
CTCTTGTC	0.024
ATCACCAT	0.254
ATTGTCAC	0.398
ACTCGTTG	-0.00197
CAGGCTGA	-0.188
ATTACGGC	0.184
GAAACGAC	0.153
CGTAGAAG	0.222
GCCACTAA	-0.149
CGTAGGAG	0.134
AATGTCGA	0.146

Sequence	PBM E-score
ACTGCACG	-0.0217
CAACGATC	0.103
ATTATGTA	0.239
GTGAAAAC	0.138
CATGACGG	0.0231
ACGTGTGA	0.213
GCGACGCA	0.196
AACGAAAA	0.103
CAGAAGGG	-0.136
CTATATAC	0.364
ACAGTTTA	-0.0111
CATACGCC	-0.00293
AAACCGGA	0.00218
GCGACGAC	0.098
ATCACTAA	0.359
GTGATCAA	0.392
CGCCGCGA	0.0127
AATTAATT	0.00666
AAGATGAA	-0.083
TACGAATA	0.25
CTCACTAC	0.203
ACATCATG	0.24
